Inconclusive results are not listed. Where a call stands in place of a potency, no number is given. Activity calls are given as the source filed them. Unless noted, calls come from the whole dose curve.

Sequence of Estrogen receptor (Homo sapiens) (P03372 whole entry, looked up): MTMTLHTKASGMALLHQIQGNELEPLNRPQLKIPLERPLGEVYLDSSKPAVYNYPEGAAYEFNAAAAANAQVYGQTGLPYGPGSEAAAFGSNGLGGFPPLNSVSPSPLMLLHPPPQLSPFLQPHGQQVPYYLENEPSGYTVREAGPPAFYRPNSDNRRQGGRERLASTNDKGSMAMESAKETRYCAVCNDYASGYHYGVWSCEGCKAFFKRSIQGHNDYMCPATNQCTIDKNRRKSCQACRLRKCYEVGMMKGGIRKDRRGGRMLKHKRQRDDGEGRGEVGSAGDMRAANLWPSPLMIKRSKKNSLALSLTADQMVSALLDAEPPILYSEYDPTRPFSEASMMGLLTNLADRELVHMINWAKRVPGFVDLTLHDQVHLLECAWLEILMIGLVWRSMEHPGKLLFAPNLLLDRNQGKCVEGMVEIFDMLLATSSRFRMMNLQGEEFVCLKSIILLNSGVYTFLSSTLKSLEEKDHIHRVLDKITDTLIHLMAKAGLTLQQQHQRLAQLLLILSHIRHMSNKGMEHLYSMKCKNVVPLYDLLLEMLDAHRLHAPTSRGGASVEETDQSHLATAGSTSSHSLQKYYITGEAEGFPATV

The target in the first experiment is Estrogen receptor (Homo sapiens) (UniProt P03372). The experiment can be described thus: qHTS assay to identify small molecule antagonists of the estrogen receptor alpha (ER-alpha) signaling pathway (AID 743069; active = well fitted curve in the direction sought with a large enough effect in the signal ratio in the repeat runs, not every such curve was filed as active; the % refers to the signal ratio). To be noted: HEK293 ER-alpha-UAS-bla, beta-lactamase ratio, antagonist mode; series mostly up to 69.4 µM. The method, boiled down:
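Beta-lactamase FRET fluorescence is read after 2 hr at room temperature with LiveBLAzer B/G substrate. Before that, ER-alpha-bla HEK293 cells sit 4 hr after plating, then receive compound plus 17beta-estradiol and incubate 18 hr at 37C.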
Background: In qHTS, concentration-response curves come from the screen itself.
Regarding `Cn1c([N+](=O)[O-])cnc1COC(N)=O`, the Potency entry was “inactive”.
Same read-out and setting: the value for `CC(C)Cc1ccccc1` was “inactive”.
As to `O=[N+]([O-])C(CO)(CO)CO`, the Potency entry is “inactive”.
On to `O=S(=O)(O)CCS`, for which the Potency result was “inactive”.
In the case of `OC[C@@H](O)[C@@H](O)[C@H](O)[C@@H](O)CO`, the Potency result is “inactive”.
Take `CC1Cc2ccccc2N1NC(=O)c1ccc(Cl)c(S(N)(=O)=O)c1` (stereo unspecified): the Potency entry is “inactive”.
On to `COC(=O)c1ccccc1O`, for which the Potency result was “inactive”.
For `COC(=O)c1ccc(C(=O)OC)cc1`, the Potency entry is “inactive”.
On to `c1ccc2ccccc2c1`, for which the Potency result is “inactive”.
With `CC(C)(CO)COC(=O)C(C)(C)CO`, the Potency result is “inactive”.
For `O=[N+]([O-])c1cccc(Cl)c1`, the Potency entry was “inactive”.
As to `CC1COc2ccccc2N1C(=O)C(Cl)Cl` (stereo unspecified), the Potency entry is “inactive”.
On the same count and under the same terms, the value for `CCCCCCCCC` was “inactive”; that for `Cc1cc(=O)[nH]c(C(C)C)n1` was “inactive”; that for `Nc1c(S(=O)(=O)O)cc(Br)c2c1C(=O)c1ccccc1C2=O` was “inactive”.
As to `Nc1cc(-c2ccncc2)c[nH]c1=O`, the Potency entry was “inactive”.
Still for that read-out and setting: under `CCCCOCCO` stands “inactive”.
In the case of `CC(=O)Nc1ccc(C(=O)O)cc1`, the Potency result was “inactive”.
`COCC(=O)O`: the Potency entry was “inactive”.
Turning to `C=CC(=O)OCCCCCCCC(C)C`, the Potency result is “inactive”.
For `CCCCCCCCCCCCOCC1CO1` (stereo unspecified), the Potency entry is “inactive”.
On the same count and under the same terms, under `CCC(C)C=O` (stereo unspecified) stands “inactive”; under `O=S(=O)(O)c1cc(S(=O)(=O)O)c2c(N=Nc3ccccc3)c(O)ccc2c1`, “inactive”; under `CC1(C)CC(N=C=O)CC(C)(CN=C=O)C1` (stereo unspecified), “inactive”.
In the case of `Clc1cc(Cl)c(Cl)cc1Cl`, the Potency result is “inactive”.
For `O=C(Cl)c1c(Cl)c(Cl)c(C(=O)Cl)c(Cl)c1Cl`, the Potency entry is “inactive”.
`CS(=O)(=O)c1ccc([C@@H](O)[C@@H](CO)NC(=O)C(Cl)Cl)cc1`: the Potency result was “inactive”.
`C=C1C2CCC(C2)C1(C)C` (stereo unspecified): the Potency entry was “inactive”.
For `CCOC(=O)[C@H](CCc1ccccc1)N[C@@H](C)C(=O)N1Cc2ccccc2C[C@H]1C(=O)O`, the Potency entry was “inactive”.
Consider `C=C(C)C(=O)OCCCCCCCCCCCC`, for which the Potency entry was “inactive”.
With `OC1CCCC1`, the Potency entry is “inactive”.
As to `COCC(C)O` (stereo unspecified), the Potency entry was “inactive”.
For the molecule `Cc1ccc(C)c(C)c1`, the Potency result is “inactive”.
For the molecule `O=Nc1ccc(O)cc1`, the Potency result is “inactive”.
On the same count and under the same terms, the value for `OCCOCCOCCOCCO` was “inactive”; that for `CCCCOCCOCCOC(=O)CCCCC(=O)OCCOCCOCCCC` was “inactive”.
Still for that read-out and setting: the value for `CC[Si](OC(C)=O)(OC(C)=O)OC(C)=O` was “inactive”.
As to `OC[C@@H](O)[C@H](O)[C@H](O)[C@@H](O)CO`, the Potency result is “inactive”.

System in a further experiment: not listed separately
Put plainly: qHTS assay to identify small molecule antagonists of the estrogen receptor alpha (ER-alpha) signaling pathway - cell viability counter screen (AID 743074).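 Note: HEK293 cells carrying ER-alpha-UAS-bla reporter stimulated with 17beta-estradiol; nearly all actives have a fitted effect of over 45% in size.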 To be noted: ERalpha-bla HEK293 viability, CellTiter-Glo luminescence, 18 h; series mostly up to 69.4 µM.
Consider `Cn1c([N+](=O)[O-])cnc1COC(N)=O`, for which the Potency result was “inactive”.
On to `CC(C)Cc1ccccc1`, for which the Potency entry was “inactive”.
As to `O=[N+]([O-])C(CO)(CO)CO`, the Potency entry was “inactive”.
`O=S(=O)(O)CCS`: the Potency result is “inactive”.
As for `OC[C@@H](O)[C@@H](O)[C@H](O)[C@@H](O)CO`, the Potency result was “inactive”.
Take `CC1Cc2ccccc2N1NC(=O)c1ccc(Cl)c(S(N)(=O)=O)c1` (stereo unspecified): the Potency result was “inactive”.
Take `COC(=O)c1ccccc1O`: the Potency result was “inactive”.
On to `COC(=O)c1ccc(C(=O)OC)cc1`, for which the Potency result was “inactive”.
In the case of `c1ccc2ccccc2c1`, the Potency entry is “inactive”.
`CC(C)(CO)COC(=O)C(C)(C)CO`: the Potency result is “inactive”.
`O=[N+]([O-])c1cccc(Cl)c1`: the Potency entry is “inactive”.
In the case of `CC1COc2ccccc2N1C(=O)C(Cl)Cl` (stereo unspecified), the Potency result is “inactive”.
For `CCCCCCCCC`, the Potency result was “inactive”.
On to `Cc1cc(=O)[nH]c(C(C)C)n1`, for which the Potency entry was “inactive”.
On the same count and under the same terms, under `Nc1c(S(=O)(=O)O)cc(Br)c2c1C(=O)c1ccccc1C2=O` stands “inactive”.
With `Nc1cc(-c2ccncc2)c[nH]c1=O`, the Potency entry is “inactive”.
As to `CCCCOCCO`, the Potency entry was “inactive”.
Take `CC(=O)Nc1ccc(C(=O)O)cc1`: the Potency result is “inactive”.
As to `COCC(=O)O`, the Potency entry is “inactive”.
Regarding `C=CC(=O)OCCCCCCCC(C)C`, the Potency result is “inactive”.
For `CCCCCCCCCCCCOCC1CO1` (stereo unspecified), the Potency result was “inactive”.
For the molecule `CCC(C)C=O` (stereo unspecified), the Potency result is “inactive”.
With `O=S(=O)(O)c1cc(S(=O)(=O)O)c2c(N=Nc3ccccc3)c(O)ccc2c1`, the Potency result was “inactive”.
For the molecule `CC1(C)CC(N=C=O)CC(C)(CN=C=O)C1` (stereo unspecified), the Potency result is “inactive”.
For `Clc1cc(Cl)c(Cl)cc1Cl`, the Potency entry was “inactive”.
As for `O=C(Cl)c1c(Cl)c(Cl)c(C(=O)Cl)c(Cl)c1Cl`, the Potency result is “inactive”.
Same read-out and setting: the value for `CS(=O)(=O)c1ccc([C@@H](O)[C@@H](CO)NC(=O)C(Cl)Cl)cc1` was “inactive”.
In the case of `C=C1C2CCC(C2)C1(C)C` (stereo unspecified), the Potency result was “inactive”.
In the case of `CCOC(=O)[C@H](CCc1ccccc1)N[C@@H](C)C(=O)N1Cc2ccccc2C[C@H]1C(=O)O`, the Potency result was “inactive”.
Turning to `C=C(C)C(=O)OCCCCCCCCCCCC`, the Potency result was “inactive”.
Consider `OC1CCCC1`, for which the Potency result is “inactive”.
As for `COCC(C)O` (stereo unspecified), the Potency result is “inactive”.
`Cc1ccc(C)c(C)c1`: the Potency entry was “inactive”.
Regarding `O=Nc1ccc(O)cc1`, the Potency result was “inactive”.
In the case of `OCCOCCOCCOCCO`, the Potency result was “inactive”.
Still for that read-out and setting: the value for `CCCCOCCOCCOC(=O)CCCCC(=O)OCCOCCOCCCC` was “inactive”; that for `CC[Si](OC(C)=O)(OC(C)=O)OC(C)=O` was “inactive”; that for `OC[C@@H](O)[C@H](O)[C@H](O)[C@@H](O)CO` was “inactive”.

Values taken from PubChem BioAssay (Tox21).
